High-throughput results deposited in PubChem by National Center for Advancing Translational Sciences (NCATS).
A selection: hits, their analogues and other compounds. The true share with any hit is near 19%.
TDP1 cell noCPT – qHTS for Inhibitors of human tyrosyl-DNA phosphodiesterase 1 (TDP1): qHTS in cells in absence of CPT; AID 686978, 2013; Potency, µM (top dose mostly 46.2 µM), for inactives: top-dose activity change, negative = growth inhibition, most hits filed as inhibitors; DT40 Tdp1-/- hTDP1 cells, no CPT, ATP luminescence, 48 h; 15% of 420,000 active; further: nearly all actives have a fitted effect of over 55% in size
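Luminescent ATP content (CellTiter-Glo) served as the growth readout. Knockout chicken DT40 cells expressing human TDP1 were exposed to compounds without camptothecin for a minimum 48 hr at 37 °C.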
HT1080 IDH1KD tx – qHTS for induction of synthetic lethality in tumor cells producing 2HG: qHTS for the HT-1080-IDH1KD cell line; HT-1080 IDH1 knockdown viability, ATP luminescence, 48 h; Potency, µM (titrated, usually from 46.1 µM), for the others: at the highest dose activity, negative = toxicity, hits mostly cytotoxic; 2% of 360,000 active; AID 686971, 2013;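 further: 0% = DMSO wells and -100% = cell-free medium wells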
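CellTiter-Glo luminescence after 48 h compound exposure at 37 degrees C of IDH1-knockdown HT-1080 cells in 5% FBS RPMI. %Activity scaled between DMSO wells and cell-free media wells, with curves fitted and assigned curve classes.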
KB-3-1 tox – qHTS assay for MDR1-selective chemotherapeutics: Primary screen using the parental adenocarcinoma cell KB-3-1. KB-3-1 viability, CellTiter-Glo ATP luminescence, 72 h. 1.4% of 400,000 active. AID 1347075, 2019. Potency, µM (series often up to 46.1 µM), most hits filed as cytotoxic; further: nearly all actives have a fitted effect of over 60% in size
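Parental KB-3-1 viability, qHTS format: 72 h compound exposure, 37 °C; CellTiter-Glo; media-only wells and DMSO plates as controls; concentration-effect fits on corrected data.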
KB-V1 MDR tox – qHTS assay for MDR1-selective chemotherapeutics: Primary screen using the drug-selected MDR subline cells KB-V1 | KB-V1 MDR cells viability, CellTiter-Glo, 72 h | 3.4% of 400,000 active | Potency, µM (series often up to 46.1 µM), hits mostly cytotoxic; further: nearly all actives have a fitted effect of over 60% in size
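Cytotoxicity via CellTiter-Glo luminescence after 72 h compound exposure at 37 degrees C. Cells: drug-selected KB-V1 line, DMEM phenol-red free plus 10% FBS. Compounds tested at multiple concentrations; normalized data fitted to concentration-effect curves.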
HT1080NT lethal – qHTS for induction of synthetic lethality in tumor cells producing 2HG: qHTS for the HT-1080-NT fibrosarcoma cell line; HT-1080-NT fibrosarcoma viability, CellTiter-Glo ATP luminescence, 48 h; Potency, µM (doses to about 46.1 µM), inactives show top-dose activity, negative = less viability, hits mostly cytotoxic; 1.6% of 360,000 active;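 further: NT is the 2HG producing partner of a matched IDH1 knockdown line; 0% = DMSO-treated cells and -100% = media-only wells without cells; nearly all actives have a fitted effect of over 55% in size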
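Fibrosarcoma NT cells, 750 per well in 5% FBS RPMI, were exposed to compound for 48 hours. Viability: CellTiter-Glo luminescence.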
DT40 TDP1 CPT – qHTS for Inhibitors of human tyrosyl-DNA phosphodiesterase 1 (TDP1): qHTS in cells in presence of CPT; Potency, µM (top dose mostly 46.2 µM), without a hit: at the top dose activity change, negative = growth inhibition, actives largely listed as inhibitors; 12% of 420,000 active; chicken DT40 Tdp1-/-;hTDP1 cells + 20 nM CPT, ATP luminescence, 48 h; AID 686979, 2013; further: nearly all actives have a fitted effect of over 55% in size
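Cell growth measured by CellTiter-Glo luminescence after a minimum 48 h, 37 C compound exposure with 20 nM CPT in Tdp1-knockout DT40 cells stably expressing hTDP1, seeded 400/well; qHTS titration format.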
Active calls of the source: *; i = inactive; ? = inconclusive; . = no result given; ! = not confirmed by another sample. The call rests on the fitted dose curve; in most records, active means well fitted curve in the direction sought with a large enough effect; inconclusive means small, poorly fitted or top-dose-only effect, or another doubt; inactive means no such curve, though single readings can be large; an effect the other way counts as inactive or inconclusive. Unless noted, on the % scale 0 is the no-effect control and ±100 the full control effect; potency means the concentration at half of the fitted maximal effect.

SMILES	TDP1 cell noCPT	HT1080 IDH1KD tx	KB-3-1 tox	KB-V1 MDR tox	HT1080NT lethal	DT40 TDP1 CPT
Cn1ccc(C(=O)Nc2ccc(Br)cc2Br)n1	-4%	1%	i	?	9%	-5%
CC1(C(=O)NCc2cccs2)Cc2c(-c3cccc(C(F)(F)F)c3)ccnc2O1 (configuration not stated)	2.9µM*	4.6µM*	?	21µM*	5.8µM*	3.3µM*
Cc1nc2cc(-c3cccc(F)c3)nn2c(C)c1CCC(=O)NCCc1ccccc1	?	.	i	i	.	26µM*
COc1ccc(C2c3c(ncn(CCCO)c3=N)Oc3ccc4ccccc4c32)cc1OC (configuration not stated)	18µM*	23µM*	?	i	?	15µM*
COc1ccc(/C=C/C(=O)Nc2ccc3nc(N4CCC(C)CC4)cc(C)c3c2)cc1OC	4.6µM*	.	.	.	.	4.1µM*
Cc1cc(=O)oc2cc(OCC3CC(c4ccccc4)=NO3)ccc12 (configuration not stated)	18µM*	?	7.3µM*	8.2µM*	11µM*	16µM*
COc1ccc(Nc2nc3ccccc3nc2NS(=O)(=O)c2ccc(Cl)cc2)cc1OC	?	.	?	?	.	9.2µM*
CN(C)C(=O)c1cc(C(=O)c2ccccc2Br)c[nH]1	-30%	2%	i	i	7%	-18%
Cc1cccc(OCCCCNCc2ccccc2)c1	?	-17%	i	i	-24%	-14%
COc1cc2c(cc1OC)C(C)N(C(=O)C(NC(=O)c1ccccc1)C(C)C)CC2 (configuration not stated)	?	-12%	i	i	-20%	?
O=C(Cc1ccccc1)n1nc(-c2ccco2)nc1SCc1ccccc1	?	1%	i	?	14%	?
Cc1noc(C)c1-c1ccc(C(=O)Nc2ccccc2)c2occc12	?	?	i	?	-16%	26µM*
Cc1ccnc(NS(=O)(=O)c2ccc(N)cc2)n1	2%	10%	i	i	?	1%
CCOC(=O)CC(=O)CSc1nc(CC)c(C)cc1C#N	13µM*	7%	i	i	12%	?
COc1ccc(CCNC(=O)c2cc(-c3cc(Cl)ccc3O)n[nH]2)cc1OC	12µM*	-2%	?	?	?	?
CC(C)OCCCNc1nc(-c2ccccc2)nc2ccccc12	15µM*	-25%	i	i	-7%	?
CCOC(=O)C1=CN(Cc2ccco2)S(=O)(=O)N(CC)C1c1ccc(F)c(Cl)c1 (configuration not stated)	?	-3%	i	i	0%	?
O=C(COc1ccc(F)cc1)N(c1ccccn1)C1CCCCC1	?	17%	i	21µM*	1%	?
CC(=NNc1ccc2ccccc2n1)c1ccccc1O	?	0%	i	4.1µM*	3%	?
c1ccc2c(c1)oc1c(N3CCN(Cc4ccc5c(c4)OCO5)CC3)ncnc12	23µM*	-17%	?	?	-25%	23µM*
C[C@H](CO)NC(=O)c1[nH]cnc1C(=O)Nc1ccc(CNC(=O)OC(C)(C)C)cc1	?	1%	i	i	0%	-17%
O=C(CCc1nc2ccccc2c(=O)[nH]1)OCCOc1ccc(Cl)cc1	-25%	2%	i	i	0%	-17%
CCOc1cccc2cc(-c3csc(NC(=O)CCC(=O)N4CCC(C)CC4)n3)c(=O)oc12	16µM*	2%	i	i	3%	?
COc1cc(C(=C(CC(=O)O)C(=O)O)c2ccc3c(c2)OCO3)cc(OC)c1OC	-16%	1%	i	i	2%	2%
Cc1nnc(SCC(=O)NC2CCCC2)n1C(C)C	1%	12%	i	?	15%	3%
SMILES	TDP1 cell noCPT	HT1080 IDH1KD tx	KB-3-1 tox	KB-V1 MDR tox	HT1080NT lethal	DT40 TDP1 CPT
O=C1[C@@H](Oc2ccccc2)[C@@H](c2ccccc2)N1c1cccnc1	13µM*	-1%	i	i	0%	?
CCN(c1ccc(OC)cc1)S(=O)(=O)c1ccc2[nH]c3c(c2c1)CCCCC3	.	.	8.2µM*	18µM*	.	.
CC1(c2ccc3c(c2)OCO3)NC(=O)N(CC(=O)Nc2ccc(N3CCOCC3)cc2)C1=O (configuration not stated)	-5%	7%	i	i	-8%	-7%
CCC1CCCCN1C(=O)c1cc(-c2ccc(Cl)c(Cl)c2)on1 (configuration not stated)	?	-18%	i	21µM*	11%	?
CCOC(=O)c1ccc(N2CCN(c3cc(Cl)ccc3C)CC2)c(NC(=O)Nc2ccc(OCC)cc2)c1	13µM*	.	.	.	.	?
CCOC(=O)C(CC)Sc1ccc2nnc(-c3cccnc3)n2n1 (configuration not stated)	?	-7%	i	?	-5%	14µM*!
CCCCn1c(N)c(N(CC)C(=O)CN2C(=O)NC(C)(c3ccccc3)C2=O)c(=O)[nH]c1=O (configuration not stated)	-4%	6%	i	i	6%	5%
Cc1ccccc1OCc1nnc(SCCN2CCCC2)n1-c1ccccc1	21µM*	?	i	?	?	23µM*
COC(=O)c1ccc2nc(-c3ccc4c(c3)OCO4)cn2c1	-14%	23%	i	i	12%	-11%
CCCCOc1ccc(NC(=O)Cn2nnnc2-c2ccccc2F)cc1	-21%	.	.	.	.	-18%
Clc1ccc(Cn2ncc3c(NCc4ccccc4)ncnc32)cc1	4.1µM*	4.6µM*	5.2µM*	6.5µM*	5.8µM*	4.6µM*
CC1(C)Cc2c(c(-c3ccco3)nc3sc4c(NCC5CCCO5)ncnc4c23)CO1 (configuration not stated)	21µM*	?	?	?	?	18µM*
COc1cc(/C=N/N2CCN(Cc3ccc(C)cc3)CC2)cc(OC)c1O	-38%	-8%	i	i	-6%	?
Clc1ccc(C2=Nn3c(nnc3-c3n[nH]c4c3CCC4)SC2)cc1	2.9µM*	5.8µM*	3.7µM*	3.7µM*	5.8µM*	4.1µM*
